The values that follow come from PubChem BioAssay (NCI).

Among the test systems are SK-MEL-2 melanoma; EKVX NSCLC; SN12C renal; UO-31 renal; TK-10 renal; ACHN renal; CAKI-1 renal; CCRF-CEM leukemia; MOLT-4 leukemia; SR leukemia; RPMI-8226 leukemia; OVCAR-8 ovarian; OVCAR-5 ovarian; OVCAR-4 ovarian; SK-OV-3 ovarian; IGROV1 ovarian; OVCAR-3 ovarian; HS 578T breast; NCI/ADR-RES ovarian.
Common to all, as to assay: NCI-60 one-dose screen, 48 h (100 = growth as untreated, 0 = no growth, -100 = all killed)
Settings in all cases: 10 µM unless noted

This is part of a sample that, as a whole, favours compounds with a hit. Of some 83,000 tested, about 20% had one in any assay.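 Step 1: grow cells in 96-well plates. Step 2: add test compound at a single concentration. Step 3: incubate 48 h. Step 4: record percent growth.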 A number with no mark means an inactive call. The source made the active and inactive calls. Rule for the calls: active = growth percent below 10; inactive = the rest.

Take `CCOC(=O)c1c(N)sc2cc(O)ccc12`: the growth in the assay with SK-MEL-2 melanoma is 110%; with EKVX NSCLC it was 106%; in the assay with SN12C renal, 101%; in the assay on UO-31 renal, 83%; in the assay with TK-10 renal it was 101%; with ACHN renal, 98.2%. The growth in the assay on CAKI-1 renal is 97.7%; in the assay on CCRF-CEM leukemia, 111%; in the assay on MOLT-4 leukemia, 84.5%; in the assay with SR leukemia it was 93%; with RPMI-8226 leukemia, 110%; in the assay with OVCAR-8 ovarian it was 100%. Moreover, the growth in the assay on OVCAR-5 ovarian was 100%; in the assay with OVCAR-4 ovarian, 108%; in the assay with SK-OV-3 ovarian it was 111%; with IGROV1 ovarian, 97.1%; in the assay with OVCAR-3 ovarian, 97.9%; in the assay on HS 578T breast, 99.9%. In addition, in the assay on NCI/ADR-RES ovarian, the growth is 100%.
Consider `CCN1C(=O)N(CC)C2C1NN=c1s/c(=C\c3ccc(F)cc3)c(=O)n12` (stereo unspecified), for which the growth was 55.3% in the assay on SK-MEL-2 melanoma; 56.3% in the assay with EKVX NSCLC; 31.5% with SN12C renal; 41.7% with UO-31 renal; 64.8% with TK-10 renal; 35.2% in the assay with ACHN renal. Besides, the growth was 33% with CAKI-1 renal; 4.82% (active) in the assay on CCRF-CEM leukemia; 14.3% in the assay with MOLT-4 leukemia; 11.1% in the assay on SR leukemia; 21.3% in the assay on RPMI-8226 leukemia; 2.37% (active) in the assay on OVCAR-8 ovarian. The growth in the assay with OVCAR-5 ovarian is 33.1%; in the assay on OVCAR-4 ovarian it was 46.4%; in the assay with SK-OV-3 ovarian it was 37.2%; with IGROV1 ovarian, 23%; in the assay on OVCAR-3 ovarian, -25.9% (active); in the assay on HS 578T breast it was 12.4%. Besides, the growth in the assay on NCI/ADR-RES ovarian is 1.08% (active).
On to `CCN1CCN(c2cc(C(=O)Nc3cccc(Nc4ccc5c(OC)cccc5n4)c3)cc(C(F)(F)F)c2)CC1`, for which the growth is 65.3% with SK-MEL-2 melanoma; 46.2% in the assay on EKVX NSCLC; 25.4% in the assay on SN12C renal; -8.51% (active) in the assay with UO-31 renal; 36% with TK-10 renal; 12.5% in the assay on ACHN renal. Also, the growth in the assay with CAKI-1 renal was 6.06% (active); in the assay on CCRF-CEM leukemia it was 6.94% (active); in the assay on MOLT-4 leukemia it was -14.5% (active); in the assay with SR leukemia, -3.44% (active); in the assay on RPMI-8226 leukemia, 7.08% (active); with OVCAR-8 ovarian it was 21.1%. Also, the growth with OVCAR-5 ovarian was 54.8%; with OVCAR-4 ovarian, 26.9%; in the assay on SK-OV-3 ovarian, 54%; in the assay with IGROV1 ovarian, 12.8%; with OVCAR-3 ovarian, 33%; with HS 578T breast, 34%. The growth in the assay on NCI/ADR-RES ovarian is 9.7% (active).
As to `COC1=C(OC)C(=O)C(CCCCCCCCCCO)=C(C)C1=O`, the growth in the assay with SK-MEL-2 melanoma is 49.8%; in the assay with EKVX NSCLC, 89.8%; in the assay with SN12C renal, 57.6%; with UO-31 renal, 70.2%; with TK-10 renal, 112%; in the assay with ACHN renal it was 60.5%. For the same compound, the growth in the assay with CAKI-1 renal was 61%; with CCRF-CEM leukemia, 29.1%; in the assay on MOLT-4 leukemia it was 28.1%; in the assay with SR leukemia, 24%; in the assay on RPMI-8226 leukemia, 76%; with OVCAR-8 ovarian, 49.4%. Moreover, the growth in the assay on OVCAR-5 ovarian is 103%; with OVCAR-4 ovarian, -13.7% (active); in the assay on SK-OV-3 ovarian it was 82.7%; in the assay on IGROV1 ovarian, 57.7%; with OVCAR-3 ovarian, 69%; in the assay with HS 578T breast it was 92.6%. For the same compound, the growth with NCI/ADR-RES ovarian is 29.2%.
With `C/C(=C(\c1ccc(OCCCN(C)C)cc1)c1ccc(OC(=O)Cc2ccccc2)cc1)c1ccc(Cl)cc1`, the growth was 92.7% with SK-MEL-2 melanoma; 70.4% with EKVX NSCLC; 87.3% in the assay with SN12C renal; 62% with UO-31 renal; 87.8% in the assay with TK-10 renal; 94.3% in the assay with ACHN renal. In addition, the growth in the assay on CAKI-1 renal was 83.7%; in the assay with CCRF-CEM leukemia, 66.4%; in the assay with MOLT-4 leukemia, 48.7%; in the assay with SR leukemia, -34.9% (active); in the assay on RPMI-8226 leukemia it was 27.1%; with OVCAR-8 ovarian, 89.2%. The growth is 89.3% with OVCAR-5 ovarian; 69.8% in the assay with OVCAR-4 ovarian; 73.3% with SK-OV-3 ovarian; 88.4% in the assay on IGROV1 ovarian; 70.4% with OVCAR-3 ovarian; 66.4% in the assay on HS 578T breast. Besides, the growth in the assay on NCI/ADR-RES ovarian is 85.1%.
For `CCOC(=O)CCC(=O)P(=O)(O)O`, the growth is 104% in the assay with SK-MEL-2 melanoma; 106% in the assay with EKVX NSCLC; 108% in the assay on SN12C renal; 105% in the assay on UO-31 renal; 99.3% in the assay with TK-10 renal; 91.6% in the assay with ACHN renal. In addition, the growth in the assay with CAKI-1 renal was 137%; in the assay on CCRF-CEM leukemia, 75.1%; with MOLT-4 leukemia, 62.6%; with SR leukemia, 4.41% (active); in the assay on RPMI-8226 leukemia it was 42.1%; with OVCAR-8 ovarian, 97.1%. The growth was 116% in the assay on OVCAR-5 ovarian; 115% with OVCAR-4 ovarian; 80.5% in the assay with SK-OV-3 ovarian; 110% with IGROV1 ovarian; 115% with OVCAR-3 ovarian; 114% in the assay on HS 578T breast. Also, the growth in the assay with NCI/ADR-RES ovarian was 102%.
As to `COc1ccc(NC(=O)c2ccc(Cl)cc2Cl)cc1`, the growth was 106% in the assay with SK-MEL-2 melanoma; 89.1% in the assay on EKVX NSCLC; 101% in the assay on SN12C renal; 96.5% in the assay on UO-31 renal; 88.3% in the assay with TK-10 renal; 117% in the assay on ACHN renal. Moreover, the growth with CAKI-1 renal was 95.7%; with CCRF-CEM leukemia it was 106%; with MOLT-4 leukemia it was 107%; in the assay on SR leukemia, 98.2%; in the assay on RPMI-8226 leukemia, 101%; with OVCAR-8 ovarian, 98.6%. The growth was 101% in the assay with OVCAR-5 ovarian; 78.7% in the assay on OVCAR-4 ovarian; 106% in the assay on SK-OV-3 ovarian; 106% in the assay with IGROV1 ovarian; 106% in the assay with OVCAR-3 ovarian; 97.5% in the assay with NCI/ADR-RES ovarian.
Take `Cc1cccc(C)c1NC(=O)Nc1ccccc1`: the growth with SK-MEL-2 melanoma is 29%; in the assay on EKVX NSCLC, 121%; in the assay with SN12C renal, 88.6%; in the assay with UO-31 renal it was 80.7%; with TK-10 renal, 96.7%; with ACHN renal it was 4.67% (active). Besides, the growth is 54.3% with CAKI-1 renal; 83.1% in the assay on CCRF-CEM leukemia; 81.7% in the assay with MOLT-4 leukemia; 68.6% in the assay with SR leukemia; 96.1% in the assay on RPMI-8226 leukemia; 85.1% with OVCAR-8 ovarian. Further, the growth with OVCAR-5 ovarian is 72.2%; with OVCAR-4 ovarian, 76.6%; with SK-OV-3 ovarian, 102%; with IGROV1 ovarian, 71%; in the assay on OVCAR-3 ovarian, 115%; in the assay on HS 578T breast, 128%. In addition, in the assay on NCI/ADR-RES ovarian, the growth is 97.1%.
